Each sequence was assayed on PPARg homodimer (NR concentration 180 nM) (assay: PBM binding z-score (relative to random genomic background probes); higher = stronger binding; sequences stand for … in GC…GCGATTGACAGCGTAGAATGAAGG).
How it was run: (§1)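 Probes were double-stranded and carried 34-nt variable regions with direct-repeat seeds, single-nucleotide variants, half-site ablations and random human genomic background sequences, printed on custom Agilent 4×180K protein-binding microarrays. Arrays were incubated 1 h with ligand-free nuclear receptor dimers in PBS pH 7.4, 2% milk, 0.02% Triton X-100, 1 mM DTT, 0.2 mg/mL BSA and 0.4 mg/ml salmon testes DNA. Antibodies against each partner (one per run) detected binding, and scanned fluorescence was regression-normalized. Binding z-scores use the random background probes as reference.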
Work on ATCGCTAGGTAAAGATAGTTCAGTGAATGCAAAT yielded a PBM binding z-score of 0.116. TAGCCTAGGTCAGATCGGGCCAATATACGCTATA showed a PBM binding z-score of 0.782. Work on CCTACCGGGCCACGAAAGGTCATTGATTCAGTGA yielded a PBM binding z-score of 2.6. CCTTACGGGTCACTGACAGGTTATAGAATTTGGA gave a PBM binding z-score of 2.22. In the case of CCTTACGGGTCACTGACAGATTATAGCATTTGGA, the PBM binding z-score was 2.31. TCCCGGAGGACACGAAAGGTCAGAGCTCGACATC showed a PBM binding z-score of 2.86. TCTCAGAGGACACGAAAGGTCAGAGCTCGACATC was tested, and the PBM binding z-score was 3.62. Sequence CGTCCGAGGTCAGCAGGTCAGTGAAAGCGACGTG has a PBM binding z-score of 4.76. In the case of AGAATGAGGATATTAAGATCAGGGAATTGCGGTC, the PBM binding z-score was -0.141. In the case of CCTAGCAGCCCAGGGTCACTCAAGCATTTCGCTT, the PBM binding z-score was 1.2. In the case of GCTGCTAGGTCAACTGTTGGTCAGCTAAAGCTCG, the PBM binding z-score was 1.68. ACTGGCAGGCCAAGGGTCACTCAAGATTAGTCCG showed a PBM binding z-score of 1.74. In the case of CCTCGGAGGACAGAAGGTCGGAGCTGTCCGCTTT, the PBM binding z-score was 0.00885. Sequence TAGCCTAGGTCAGGCGGGCCAGTATAGTGTCGGC has a PBM binding z-score of -0.227. With AGAATGAGGTTAAGCTCAGGGAAACAGAATACAT the PBM binding z-score was -0.0277. Sequence CTTCAAAGTTCAACTAAGGTAACGTAAAGCACGC has a PBM binding z-score of 3.47. Work on TTACCAAGGTGAAGGTCTTTGATCCCTCTGTAGA yielded a PBM binding z-score of 0.225. ATCTCTAGGTAAATTTCAGTGAAAGATCGATAGA gave a PBM binding z-score of 0.671.

Each sequence was assayed on PXR:RXRa (NR concentration 270 nM, RXRa partner concentration 90 nM) in the same assay as above.
How it was run: as §1
Work on TCTTGTAGATCAAACAGGTTAAGAAAGCCTGAGT yielded a PBM binding z-score of 0.754. GCTAGTTGGTCAGTATAAGGTCACACACCGGTCG showed a PBM binding z-score of 4.26. Work on ATCTCTAGGTAACAAGTTCAGAGAAAGAGAGGAC yielded a PBM binding z-score of 1.59. TCTATTAGTTGTAGGGCAACCGACGAGTCCGTTT was tested, and the PBM binding z-score was 0.457. With AGAATGAAGTTATACGTAGATCAGGGAAGAAAGT the PBM binding z-score was -0.161. Sequence TAGCCTAGGTCATTAGGCCAGTATAGTACGCATC has a PBM binding z-score of 0.87. Work on CCTTACGGGTCTCGAGGTTATAGCACGACGAGCG yielded a PBM binding z-score of 0.396. ATACCAAGGTGATCGTAAGGTCGTTGATACTAAC gave a PBM binding z-score of 2.81. TTACCAAGGTGCAAGGTCGTTGATGCACGCCTTG gave a PBM binding z-score of 1.16. TCTTATAGGTAAACAGGTGAAAGTCCGTAAGTTA gave a PBM binding z-score of 0.753. Work on ATACCAAGGTGATCGTGAGGTCCTTGATACTAAC yielded a PBM binding z-score of 0.241. For TCATATAGGTAAAGGTGATAGTCGAACGATATGA, the PBM binding z-score was 0.398. For AGACAAAGTTCACTAGGTAACGTAAGATTCAGCT, the PBM binding z-score was 3.7. For GATGCTAGGTCAGGTTGGTCAGCTAACGGGTACG, the PBM binding z-score was 0.452. CCTTACTGGTCACGAGGTTATAGCACGACGAGCG was tested, and the PBM binding z-score was 1.55. In the case of TCTTGTAGATCAGCAAGTTAAGAAAGCTGGCCAA, the PBM binding z-score was -0.095. In the case of TCATATAGGGAAATGCTAGGTGAAAGTCCGATCT, the PBM binding z-score was 0.607. In the case of GCAAATAGGTAATACAAGGTGAAAGTCCGATTGT, the PBM binding z-score was 0.778. Work on GCTTACGGGTCAACGGTTATAGCATGAATAGAAT yielded a PBM binding z-score of 3.16. Sequence GCGACTGGGGCATCAGCAGATTACCATAACTTAA has a PBM binding z-score of -0.385. Sequence GCGACTGCGGCAAAGCAGGTTACCATAAGGTTGG has a PBM binding z-score of -0.186. With GCGACTGGGGCATTAGCAGGTTACCATAACTTAA the PBM binding z-score was -0.152. With ATCGCTAGGTAAAGATAGTTCAGTGAATGCAAAT the PBM binding z-score was 0.306. With TAGCCTAGGTCAGATCGGGCCAATATACGCTATA the PBM binding z-score was 2.21. CCTACCGGGCCACGAAAGGTCATTGATTCAGTGA gave a PBM binding z-score of 5.44. Sequence CCTTACGGGTCACTGACAGGTTATAGAATTTGGA has a PBM binding z-score of 3.68. CCTTACGGGTCACTGACAGATTATAGCATTTGGA showed a PBM binding z-score of 3.04. With TCCCGGAGGACACGAAAGGTCAGAGCTCGACATC the PBM binding z-score was 3.87. Work on TCTCAGAGGACACGAAAGGTCAGAGCTCGACATC yielded a PBM binding z-score of 4.28. CGTCCGAGGTCAGCAGGTCAGTGAAAGCGACGTG gave a PBM binding z-score of 4.43. Sequence AGAATGAGGATATTAAGATCAGGGAATTGCGGTC has a PBM binding z-score of -0.209. In the case of CCTAGCAGCCCAGGGTCACTCAAGCATTTCGCTT, the PBM binding z-score was 2.56. Sequence GCTGCTAGGTCAACTGTTGGTCAGCTAAAGCTCG has a PBM binding z-score of 1.48. ACTGGCAGGCCAAGGGTCACTCAAGATTAGTCCG was tested, and the PBM binding z-score was 2.97. Sequence CCTCGGAGGACAGAAGGTCGGAGCTGTCCGCTTT has a PBM binding z-score of -0.282. TAGCCTAGGTCAGGCGGGCCAGTATAGTGTCGGC was tested, and the PBM binding z-score was 0.158. AGAATGAGGTTAAGCTCAGGGAAACAGAATACAT gave a PBM binding z-score of 1.1. CTTCAAAGTTCAACTAAGGTAACGTAAAGCACGC showed a PBM binding z-score of 5.58. TTACCAAGGTGAAGGTCTTTGATCCCTCTGTAGA was tested, and the PBM binding z-score was 0.389. Work on ATCTCTAGGTAAATTTCAGTGAAAGATCGATAGA yielded a PBM binding z-score of 0.0865.
